High-throughput results deposited in PubChem BioAssay by National Center for Advancing Translational Sciences (NCATS).
This is a sample that favours compounds with a hit; in the whole collection about 4.2% have one here.
uPA generation: blocks generation of uPA at the cell surface. cell surface uPA generation assay, qHTS. Potency, µM (doses to about 38.3 µM), for the others: top-dose activity change, negative = inhibition, most hits filed as inhibitors. AID 540303. 330,000 compounds, 0.31% hits; active means well fitted inhibition curve with a large enough effect; inconclusive means small, poorly fitted or top-dose-only effect; inactive means no such curve, though single readings can be large or run the other way; tested in mouse RAW 264.7 cells; further: potency means the concentration at half of the fitted maximal effect; on the % scale 0 is the no-effect control and ±100 the full control effect; nearly all actives have a fitted effect of over 55% in size
ClpP mod: qHTS Assay for Activators of ClpP; Potency, µM (highest dose often 57.5 µM), for inactives: at the highest dose activity change, negative = active; 340,000 compounds, 1.9% hits; purified B. subtilis ClpP, FRET peptide cleavage, 20 min; ATP-dependent Clp protease proteolytic subunit (Bacillus subtilis (strain 168)), P80244; AID 651965, 2013; active means well fitted falling curve with a large enough effect; inconclusive means small, poorly fitted or top-dose-only effect; inactive means no such curve, though single readings can be large or run the other way; further: potency means the concentration at half of the fitted maximal effect; the source files actives as falling curves though it sought activators and does not explain the sign; nearly all actives have a fitted effect of over 65% in size
Target sequence (P80244 whole entry, looked up): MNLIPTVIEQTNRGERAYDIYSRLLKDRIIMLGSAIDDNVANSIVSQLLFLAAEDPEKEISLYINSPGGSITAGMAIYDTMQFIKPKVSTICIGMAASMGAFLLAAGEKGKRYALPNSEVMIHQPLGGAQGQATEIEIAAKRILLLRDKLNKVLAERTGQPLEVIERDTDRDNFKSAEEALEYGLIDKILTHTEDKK
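Buffer: 100 mM Tris/HCl pH8, 100 mM KCl, 0.05% low protease BSA, 2.5% glycerol, 0.01% Tween-20. ClpP 10 microg/mL final; 20 min RT; delta FRET normalized to ADEP and DMSO controls.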
Sfp PPTase inh: inhibitors of Bacillus subtilis Sfp phosphopantetheinyl transferase. AID 1490. Q9F4F7. Potency, µM, for inactives: largest response in the series, negative = inhibition, usual class: inhibitors. 310,000 compounds, 3.5% hits. Biochemical Sfp PPTase activity, qHTS;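 further: the enzyme is Sfp with the accession as filed and its product quenches rhodamine fluorescence; potency means the concentration at half of the fitted maximal effect; 0% = enzyme reaction without inhibitor and -100% = no enzyme wells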
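Fluorescence-quenching assay with 15 nM Sfp, 5 uM rhodamine-CoA and 12.5 uM BHQ-2-labelled ybbR peptide in pH 7.6 Hepes/MgCl2 buffer. Enzyme was pre-incubated with compound for 15 min at room temperature. Rate was taken from the 30-min fluorescence change (525/598 nm).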
TCR act: activates T cell receptor signaling | primary human leukocytes, anti-CD3, IL-2 HTRF, 48 h | 330,000 tested, under 10 active | Potency, µM (highest dose often 9.22 µM), without a hit: at the highest dose activation of IL-2 secretion, most hits filed as activators; further: % of control where 0% means no effect
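IL-2 release read by HTRF sandwich (Eu cryptate donor, d2 acceptor, 665 nm emission) after 48 hr exposure of primary human leukocytes to compound together with anti-CD3 beads in the absence of co-stimulatory signals.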
* = called active by the depositor; [ ] = remark or other dose. Unless noted, the call rests on the fitted dose curve; in most records, active means well fitted curve in the direction sought with a large enough effect; inconclusive means small, poorly fitted or top-dose-only effect, or another doubt; inactive means no such curve, though single readings can be large; an effect the other way counts as inactive or inconclusive.

For CCCCNc1nc(-c2ccccc2)c(C(=O)OCC)cc1C#N the results were uPA generation -18.2%, ClpP mod inconclusive, Sfp PPTase inh 0.6% and TCR act 7.3%.
For COCCOc1ccc(C(F)(F)F)cc1NC(=O)c1ccccc1F the results were uPA generation 0.1%, ClpP mod 25.1µM*, Sfp PPTase inh 8.4% and TCR act 8.4%[46.1 µM].
`Nc1nc(SCC(=O)c2ccc([N+](=O)[O-])cc2)n[nH]1` gave uPA generation -13.1%, ClpP mod -0.7%, Sfp PPTase inh 31.6µM* and TCR act -2.8%.
For CC(N)c1csc(Nc2ccc(C(=O)NCCCO)cn2)n1 (stereo not drawn) the results were ClpP mod -14.2%.
O=C(c1ccc(Cl)cc1)N1CCCC(C(=O)N2CCN(c3ccccc3)CC2)C1 (stereo not drawn) was read as uPA generation -5.6%, ClpP mod -0.6%, Sfp PPTase inh 3.2% and TCR act 0.6%.
`O=C(O)c1ccccc1C(=O)Nc1ccc(-n2nc(C(F)(F)F)cc2C(F)(F)F)cc1` gave uPA generation 1.7%, Sfp PPTase inh 10.2% and TCR act 0.7%.
For CCOC(=O)COc1c(C(=O)OC)sc2ncccc12 the results were uPA generation 1.3%, ClpP mod 25.1µM*, Sfp PPTase inh 26.3% and TCR act 0.5%.
Cc1ccc(S(=O)(=O)N2CCN(c3nc(-c4cccnc4)nc4ccccc34)CC2)cc1 was read as ClpP mod -6.4%.
CCOC(=O)C1=C(COC(=O)c2cc(S(=O)(=O)N3CCOCC3)ccc2F)NC(=O)NC1C (stereo not drawn) was read as uPA generation 7.3%, ClpP mod -2.8% and TCR act 0.1%.
For CCOCCCn1c(=N)c(S(=O)(=O)c2ccc(Cl)cc2)cc2c(=O)n3cccc(C)c3nc21 the results were ClpP mod -9.0%.
For O=c1oc2c(F)cc(F)cc2cc1S(=O)(=O)c1ccc(F)cc1 the results were ClpP mod 22.4µM*.
`CCOc1ccc(/C=N/Nc2ccccn2)cc1` gave uPA generation 6.31µM*, ClpP mod -15.6%, Sfp PPTase inh -23.9% and TCR act -1.2%.
`c1ccc2oc(-c3csc(N4CCOCC4)n3)cc2c1` gave uPA generation -5.6%, ClpP mod 0.0%, Sfp PPTase inh 56.2µM* and TCR act -5.4%.
Screening COCCN(CCOC)C(=O)c1c[nH]c2ccc(S(=O)(=O)N(C)c3ccc(F)cc3)cc2c1=O returned ClpP mod 31.6µM*, Sfp PPTase inh 24.2% and TCR act 6.5%.
For COc1ncc2nc(-c3ccc(F)cc3)c(=O)n(C[C@H]3CCCO3)c2n1 the results were Sfp PPTase inh 7.9%.
Screening CC(=O)N1CCC2(CC1)C/C(=N\NC(=S)Nc1ccccc1F)c1cc(O)ccc1O2 returned uPA generation 4.2%, ClpP mod 25.1µM*, Sfp PPTase inh -25.9% and TCR act 2.1%.
Cc1cc[n+](CCC2CCCCC2)cc1 was read as ClpP mod -0.6%.
Cc1cccc2cc(C(c3nnnn3C3CCCC3)N3CCOCC3)c(=O)[nH]c12 (stereo not drawn) was read as uPA generation -3.0%, ClpP mod -5.0%, Sfp PPTase inh -1.3% and TCR act -6.7%.
Screening O=C1/C(=C/c2ccc(Cl)cc2)SC(=S)N1CCC(=O)N1CCCCC1CCO (stereo not drawn) returned uPA generation inconclusive, ClpP mod -2.8%, Sfp PPTase inh -7.9% and TCR act -1.5%.
Screening CCOc1ccc2nc(NC(=O)c3ccoc3C)sc2c1 returned uPA generation -10.4%, ClpP mod -12.6%, Sfp PPTase inh 89.1µM* and TCR act 0.8%.
`Cc1cccc(CNC(=O)Cc2ccc(NC(=O)N3CCCCc4ccccc43)cc2)c1` gave ClpP mod -1.3%.
COc1ccc(OC)c(Nc2nc(-c3sc(N)nc3C)cs2)c1 was read as uPA generation -5.9%, ClpP mod -2.0%, Sfp PPTase inh 8.91µM* and TCR act 7.4%.
For CC(C)(C)OC(=O)NCC1CCN(S(=O)(=O)Cc2ccccc2)CC1 the results were uPA generation 3.2%, ClpP mod 0.1%, Sfp PPTase inh 12.9% and TCR act 9.4%.
For CCOC(=O)CCc1c(C)nc(SCC(=O)O)c(C#N)c1C the results were uPA generation 3.3%, ClpP mod -1.9%, Sfp PPTase inh 79.4µM* and TCR act -5.2%.
O=C(Cn1c(-c2cccs2)cc2cc(Cl)ccc21)NCc1ccccc1 was read as ClpP mod 28.2µM*.
O=C(Cc1ccccc1)Nc1nc(=O)c2ccccc2s1 was read as uPA generation -12.0%, ClpP mod 1.3%, Sfp PPTase inh inconclusive and TCR act 1.2%.
`Cc1nc(NS(=O)(=O)c2ccccc2)sc1NC(=O)Nc1ccc(Cl)cc1` gave uPA generation -21.9%, ClpP mod -5.2%, Sfp PPTase inh 79.4µM* and TCR act 1.7%.
`Cc1cc(C)c2c(N)c(C(=O)N3CCc4ccccc4C3)sc2n1` gave uPA generation -7.7%, ClpP mod -25.4%, Sfp PPTase inh 56.2µM* and TCR act 0.0%.
Screening Cc1ccc(O)c(NC(=O)c2ccccc2-c2ccccc2C(=O)O)c1 returned uPA generation -7.0%, ClpP mod 25.1µM* and Sfp PPTase inh 7.4%.
Screening N[C@H](C(=O)O)c1nn[nH]n1 returned Sfp PPTase inh 89.1µM*.
For CCOc1ccc(OCC)c(NC(=O)C2CCN(S(=O)(=O)c3ccc(Br)s3)CC2)c1 the results were ClpP mod 1.1%.
Screening O=C(CSc1n[nH]c(-c2ccc(S(=O)(=O)N3CCCCC3)cc2)n1)Nc1nccs1 returned uPA generation 4.3%, ClpP mod 28.2µM* and Sfp PPTase inh -9.1%.
CC(N)(C(=O)O)c1ccc(P(=O)(O)O)cc1 (stereo not drawn) was read as Sfp PPTase inh -0.4%.
Screening CC1=CC(C)(C)Nc2ccc(OC(=O)CN3C(=O)c4ccccc4C3=O)cc21 returned uPA generation 0.3%, ClpP mod 25.1µM*, Sfp PPTase inh 4.1% and TCR act -0.6%.
Screening COc1ccccc1Nc1nc(-c2sc(NC(=O)C(C)(C)C)nc2C)cs1 returned uPA generation 5.62µM*, ClpP mod -11.3%, Sfp PPTase inh -14.4% and TCR act 1.0%.
